CDK5 p35 inh: inhibitors of human CDK5/p35 kinase, primary screen, biochemical, single concentration; AID 488839, 2010; Recombinant CDK5/p35, ADP-Glo luminescence, 60 min; inhibition, % at 10 µM; actives 0.01% (n = 330,000);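 active means highest replicate inhibition of at least 50% and at least 75% of replicates reaching 50%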;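 further: plate controls were DMSO neutral control for no effect and GW8510 at 10 µM for full effect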
dFosB act-1: activators of delta FosB homodimer, primary screen, biochemical, fluorescence polarization, TAMRA-CDK5 oligo, single point; Protein FosB (Mus musculus), P13346; purified delta FosB; percent of positive-control signal above neutral wells; activation, % at 25 µM; actives 0.99% (n = 340,000);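 active means mean activation above about 17%, with every replicate also reaching it, limit read from the data, passing the limit was not always enough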
FGF22 binding: binders of human FGF22 protein, primary screen, FGF22 synaptogenesis inhibitor project, biophysical, thermal shift, single point; Fibroblast growth factor 22 (Homo sapiens), Q9HCT0; recombinant FGF22 thermal shift, SYPRO orange fluorescence; percent of sucrose octasulfate shift, DMSO zero; AID 651658, 2012; activity (Tm shift, normalised), % at 9.99 µM; actives 1.5% (n = 340,000);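 active means mean Tm shift, scaled 0 neutral to 100 positive control, at about 1.3% or above, every replicate too, limit read from the data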
Target sequence (Q9HCT0 whole entry, looked up): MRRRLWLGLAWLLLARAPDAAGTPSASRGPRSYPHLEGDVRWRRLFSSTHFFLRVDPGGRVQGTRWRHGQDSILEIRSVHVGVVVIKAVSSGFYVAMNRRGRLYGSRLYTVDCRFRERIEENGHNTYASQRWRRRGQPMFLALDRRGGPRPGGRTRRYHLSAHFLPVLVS
PglD inh: C. jejuni PglD acetyltransferase inhibitors, primary screen, biochemical, DTNB colorimetric, single point | UDP-N-acetylbacillosamine N-acetyltransferase PglD (Campylobacter jejuni) | actives 0.098% (n = 360,000) | inhibition, % at 12.5 µM | AID 602405, 2012 | purified PglD enzyme, DTNB colorimetric CoA detection; in the data active means inhibition above about 16%, passing the limit was not always enough
SIRT5 block: SIRT5 desuccinylase inhibitors, primary screen, biochemical, fluorescence imaging, single point, set 5; NAD-dependent protein deacylase sirtuin-5, mitochondrial (Homo sapiens), Q9NXA8; Purified SirT5, succinyl-peptide AMC, trypsin-coupled fluorescence; inhibition, % at 15 µM; actives 1.1% (n = 330,000); in the data active means inhibition above about 15%
Target sequence (Q9NXA8 whole entry, looked up): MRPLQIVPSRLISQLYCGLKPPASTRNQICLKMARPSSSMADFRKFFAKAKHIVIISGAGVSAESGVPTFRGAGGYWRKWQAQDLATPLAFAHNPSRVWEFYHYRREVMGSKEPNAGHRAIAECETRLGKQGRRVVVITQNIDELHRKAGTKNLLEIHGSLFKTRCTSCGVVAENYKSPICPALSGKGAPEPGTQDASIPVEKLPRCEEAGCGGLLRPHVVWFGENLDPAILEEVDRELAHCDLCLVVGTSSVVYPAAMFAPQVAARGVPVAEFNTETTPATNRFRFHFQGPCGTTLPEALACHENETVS
PvdQ acylase: P. aeruginosa PvdQ acylase inhibitors, primary screen, biochemical, fluorescence, plate reader and imaging, single point; purified PvdQ acylase; PvdQ acylase [Pseudomonas aeruginosa LESB58]; actives 0.063% (n = 340,000); inhibition, % at 10 µM; in the data active means inhibition above about 30%, passing the limit was not always enough;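 further: 0% = vehicle neutral wells and 100% = reference inhibitor wells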
dFosB act-2: activators of mouse delta FosB DNA binding, confirmation, biochemical, fluorescence polarization, TAMRA-CDK5 oligo, cherry-picked samples | shares compounds with dFosB act-1 | purified delta FosB; normalised: neutral wells 0, positive control 100 | activation, % at 24.9 µM | 2,400 tested, under 10 active | AID 588690, 2011;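 active means highest replicate activation at or above 34% and every replicate reaching that threshold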;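 further: higher polarization means more probe DNA bound by delta FosB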
An asterisk follows results filed as active; nt = not tested or not shown. This is a sample that favours compounds with a hit; in the whole collection about 2.8% have one here.

SMILES	CDK5 p35 inh	dFosB act-1	FGF22 binding	PglD inh	SIRT5 block	PvdQ acylase	dFosB act-2
CCCCn1c(N)c(N(CC(C)C)C(=O)C2CCN(S(=O)(=O)c3ccccc3)CC2)c(=O)[nH]c1=O	1.3	55.3*	0.3	nt	0.8	-12.3	3.5
Cc1noc(C(=O)Nc2ccc(F)c(Cl)c2)c1Cl	1.1	24.0*	0.0	-4.5	-2.5	-2.1	3.8
CC(C)CC#Cc1ccc([C@@H]2[C@@H](CO)N3C(=O)CN(C(=O)CN4CCOCC4)C[C@H]23)cc1	nt	nt	nt	nt	-6.2	nt	nt
COc1cccc(Nc2nc(N)nc(-c3oc4ccccc4c3C)n2)c1	-4.1	59.6*	nt	4.5	nt	-15.8	0.4
COCC(=O)Nc1ccc2c(c1)C(=O)N(C)C[C@@H](OC)[C@H](C)CN(CCc1ccccc1)[C@H](C)CO2	nt	nt	nt	-2.0	0.6	nt	nt
Cc1ccc(NS(=O)(=O)c2ccc(NC(=O)c3ccccc3C(=O)O)cc2)c(C)c1	0.5	2.7	0.0	nt	-10.9	-2.5	nt
C[C@H]1CCCCO[C@@H](CN(C)S(=O)(=O)c2ccc(Cl)cc2)[C@@H](C)CN([C@@H](C)CO)C(=O)c2cc(NS(=O)(=O)c3ccccc3)ccc2O1	nt	nt	-0.4	1.4	2.7	nt	nt
COC1CCN(C(=O)CC2C(=O)NCCN2CC(C)(C)C)CC1 (configuration not stated)	-2.8	-10.5	0.0	nt	-2.6	-2.3	nt
CCOc1ccc(/C=N/N2C(=O)C(CC(=O)Nc3ccc(F)cc3F)SC2=NC)cc1OC (configuration not stated)	-2.3	25.7*	-0.1	-3.6	1.0	-8.7	-0.3
CN(C)CCCNC(=O)C[C@H]1CC[C@H]2[C@@H](COc3ccc(NC(=O)c4ccc5c(c4)OCO5)cc3C(=O)N2C)O1	nt	nt	-0.2	nt	1.3	nt	nt
O=C(NC(=S)Nc1cc(C(F)(F)F)ccc1Cl)c1ccccc1	0.1	6.6	nt	-7.9	nt	-8.0	nt
Cc1nn(Cc2ccc(F)cc2)c2sc(C(=O)Nc3nccs3)cc12	-2.2	49.0*	44.2*	nt	-3.4	0.0	7.0
COc1cc(C2Nc3cccc4cccc(c34)N2)cc(OC)c1OC(C)=O	1.6	1.5	nt	nt	nt	-10.6	nt
Cc1cc(C)c(NC(=O)CS(=O)CC(=O)Nc2ccc(F)cc2F)c(C)c1 (configuration not stated)	1.0	22.6*	0.0	-1.0	-3.3	-4.5	1.2
COc1cccc(Nc2nc(N)c([N+](=O)[O-])c(NCc3ccccc3)n2)c1	1.6	50.6*	0.1	-0.3	-0.1	-2.6	-1.3
Cc1ccc(Cn2c(=O)n(-c3ccccc3)c(=O)c3ccc(C(=O)NCc4ccco4)cc32)cc1	1.0	26.3*	-0.2	5.5	nt	12.3	7.4
Cc1ccc(NC(=O)Cn2cnc3c(nnn3Cc3ccc(F)cc3)c2=O)cc1	0.2	22.8*	0.2	nt	2.3	-1.0	0.5
Cc1ccc2nc(NC(=O)CN(C)S(=O)(=O)c3cccc4nsnc34)sc2c1	-1.8	20.6*	nt	0.7	nt	4.0	1.7
O=C(Nc1ccn(CCCNCc2ccccc2)c(=O)n1)OCc1ccccc1	-0.9	-5.4	0.0	-6.8	7.2	3.1	nt
N#C[C@H]1[C@@H](c2ccccc2C2=CCCC2)[C@@H](CO)N1C(=O)c1cccc(F)c1	nt	nt	-0.2	nt	-0.2	nt	nt
CCc1nnc(NC(=O)CSc2ncnc3c2oc2ccccc23)s1	-1.8	1.2	-0.1	-0.8	-4.2	1.3	nt
Cn1c(=O)c2c(ncn2CC(=O)Nc2nc(-c3ccccc3Cl)cs2)n(C)c1=O	0.0	-0.8	nt	-2.9	nt	-19.1	nt
C[C@@H]1CN([C@@H](C)CO)C(=O)c2cc(-c3ccccc3)cnc2O[C@@H]1CN(C)C(=O)C1CCOCC1	nt	nt	0.0	-1.4	-6.3	nt	nt

From PubChem BioAssay
